Measurements reported in PubChem BioAssay (NCI).
Compounds without any hit were thinned out: in the full panel of roughly 83,000, 20% have a hit.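 Percent growth is the endpoint: 0 to 100 indicates growth inhibition (40 means 60% inhibition), 0 means no net growth, and negative values indicate cell death.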 The source made the active and inactive calls. Rule for the calls: active = growth percent below 10; inactive = the rest.

Legend:
Assay in all cases: NCI-60 one-dose screen, 48 h (100 = growth as untreated, 0 = no growth, -100 = all killed)
Settings in all cases: 10 µM unless noted
NCI-H23 lung = test system: NCI-H23 lung
NCI-H226 lung = test system: NCI-H226 lung
NCI-H322M lung = test system: NCI-H322M lung
HOP-62 NSCLC = test system: HOP-62 NSCLC
NCI-H460 lung = test system: NCI-H460 lung
NCI-H522 lung = test system: NCI-H522 lung
A549/ATCC NSCLC = test system: A549/ATCC NSCLC
786-0 renal = test system: 786-0 renal
COLO 205 colon = test system: COLO 205 colon
DU-145 prostate = test system: DU-145 prostate
K-562 leukemia = test system: K-562 leukemia
MALME-3M melanoma = test system: MALME-3M melanoma
MDA-MB-231 breast = test system: MDA-MB-231 breast
RXF 393 renal = test system: RXF 393 renal
SF-268 CNS = test system: SF-268 CNS
SF-295 CNS = test system: SF-295 CNS
SF-539 CNS = test system: SF-539 CNS
UACC-257 melanoma = test system: UACC-257 melanoma
M14 melanoma = test system: M14 melanoma
HCT-15 colon = test system: HCT-15 colon

Measured: growth

O=C(Nc1ccc(Cl)cc1)Nc1ccc(Nc2nncc3ccccc23)cc1
inactive: NCI-H23 lung 12.5% | NCI-H226 lung 33.3% | NCI-H322M lung 64.3% | HOP-62 NSCLC 38.7% | NCI-H522 lung 11.9% | A549/ATCC NSCLC 20.1% | 786-0 renal 50.4% | COLO 205 colon 18.6% | DU-145 prostate 33.7% | MALME-3M melanoma 38.5% | MDA-MB-231 breast 36.6% | RXF 393 renal 65.7% | SF-268 CNS 42.4% | SF-295 CNS 17.8% | SF-539 CNS 33% | UACC-257 melanoma 15.3% | M14 melanoma 19.3% | HCT-15 colon 18.3%
active: NCI-H460 lung 9.89% | K-562 leukemia 9.49%

Nc1ncc(-c2cnn(C3CCNCC3)c2)cc1-c1nc2cc(Cl)ccc2o1
active: NCI-H23 lung -61.7% | NCI-H226 lung -63.3% | NCI-H322M lung -59.1% | HOP-62 NSCLC -98.1% | NCI-H460 lung -100% | NCI-H522 lung -87.6% | A549/ATCC NSCLC -100% | 786-0 renal -100% | COLO 205 colon -100% | DU-145 prostate -100% | K-562 leukemia -100% | MALME-3M melanoma -92.5% | MDA-MB-231 breast -91.7% | RXF 393 renal -96.4% | SF-268 CNS -83.4% | SF-295 CNS -78.7% | SF-539 CNS -100% | UACC-257 melanoma -93.3% | M14 melanoma -100% | HCT-15 colon -84.9%

C=C(C[C@@](O)(C(=O)Oc1ccccc1)C(=O)C1CCCCC1)c1ccccc1
inactive: NCI-H23 lung 103% | NCI-H226 lung 108% | NCI-H322M lung 112% | HOP-62 NSCLC 108% | NCI-H460 lung 107% | NCI-H522 lung 91.8% | A549/ATCC NSCLC 92.2% | 786-0 renal 98.9% | COLO 205 colon 120% | DU-145 prostate 110% | K-562 leukemia 107% | MALME-3M melanoma 101% | MDA-MB-231 breast 99.9% | RXF 393 renal 91.4% | SF-268 CNS 99.6% | SF-295 CNS 100% | SF-539 CNS 98.4% | UACC-257 melanoma 92.8% | M14 melanoma 106% | HCT-15 colon 109%

c1csc([C@@H]2C[C@@H]3Cc4ccc5ccccc5c4N2O3)c1
inactive: NCI-H23 lung 95.5% | NCI-H226 lung 108% | NCI-H322M lung 91.2% | HOP-62 NSCLC 112% | NCI-H460 lung 109% | NCI-H522 lung 87% | A549/ATCC NSCLC 90.8% | 786-0 renal 98.2% | COLO 205 colon 120% | DU-145 prostate 113% | K-562 leukemia 93.2% | MALME-3M melanoma 86.4% | MDA-MB-231 breast 89.1% | RXF 393 renal 104% | SF-268 CNS 108% | SF-295 CNS 109% | SF-539 CNS 90.5% | UACC-257 melanoma 98.7% | M14 melanoma 99.7% | HCT-15 colon 93.7%

COc1cccc2c1O/C(=C\c1c([N+](=O)[O-])ncn1C)C2=O
inactive: NCI-H23 lung 99.8% | NCI-H226 lung 96.9% | NCI-H322M lung 84.7% | HOP-62 NSCLC 105% | NCI-H460 lung 109% | NCI-H522 lung 84.3% | A549/ATCC NSCLC 99.8% | 786-0 renal 96.1% | COLO 205 colon 109% | DU-145 prostate 102% | K-562 leukemia 89.9% | MALME-3M melanoma 92.4% | MDA-MB-231 breast 119% | RXF 393 renal 113% | SF-268 CNS 98.3% | SF-295 CNS 98.2% | SF-539 CNS 100% | UACC-257 melanoma 93.5% | M14 melanoma 103% | HCT-15 colon 91.4%

Clc1ncn[nH]1
inactive: NCI-H23 lung 106% | NCI-H226 lung 102% | NCI-H322M lung 98.4% | HOP-62 NSCLC 98.6% | NCI-H460 lung 111% | NCI-H522 lung 94.9% | A549/ATCC NSCLC 98.1% | 786-0 renal 103% | COLO 205 colon 104% | DU-145 prostate 110% | K-562 leukemia 105% | MALME-3M melanoma 103% | MDA-MB-231 breast 112% | RXF 393 renal 102% | SF-268 CNS 104% | SF-295 CNS 78.6% | SF-539 CNS 99.8% | UACC-257 melanoma 95% | M14 melanoma 105% | HCT-15 colon 98.6%

O=C(Oc1ccc[nH]c1=O)c1cccc(Cl)c1
inactive: NCI-H23 lung 95.6% | NCI-H226 lung 109% | NCI-H322M lung 99.9% | HOP-62 NSCLC 90.5% | NCI-H460 lung 100% | NCI-H522 lung 95.3% | A549/ATCC NSCLC 101% | 786-0 renal 90.7% | COLO 205 colon 84.4% | DU-145 prostate 113% | K-562 leukemia 104% | MALME-3M melanoma 104% | MDA-MB-231 breast 103% | RXF 393 renal 163% | SF-268 CNS 101% | SF-295 CNS 108% | SF-539 CNS 88.2% | UACC-257 melanoma 113% | M14 melanoma 95.8% | HCT-15 colon 91.2%

CO[C@H]1CC(O[C@@H]2/C(C)=C/C[C@@H]3C[C@@H](C[C@]4(CC[C@H](C)[C@@H](C5CCCCC5)O4)O3)OC(=O)[C@@H]3C=C(C)/C(=N/O)[C@H]4OC/C(=C\C=C\[C@@H]2C)[C@]43O)O[C@@H](C)C1O (stereo not given in full)
active: NCI-H23 lung -76.2% | NCI-H226 lung -84.2% | NCI-H322M lung -78% | HOP-62 NSCLC -88.8% | NCI-H460 lung -82.3% | NCI-H522 lung -73.4% | A549/ATCC NSCLC -82.9% | 786-0 renal -91.1% | COLO 205 colon -79.4% | DU-145 prostate -96.1% | K-562 leukemia -36.7% | MALME-3M melanoma -46.3% | MDA-MB-231 breast -89% | RXF 393 renal -97.2% | SF-268 CNS -92.2% | SF-295 CNS -89.5% | SF-539 CNS -68.8% | UACC-257 melanoma -81.6% | M14 melanoma -81.4% | HCT-15 colon -75.1%
